Compound activity: PubChem, several laboratories
H9c2 protect = modulators protecting cardiomyocytes from myocardial damage | H9c2 cardiomyocytes, H2O2 injury protection, ATPLite, 2 h | protection from H2O2 cell death, % at 20 µM | hit rate 0.63% among 360,000;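 active = compounds giving at least 50% protection of heart cells from peroxide-induced death in the single-dose screen, raw or plate-pattern-corrected value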;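 note: 0% = DMSO wells with peroxide and 100% = DMSO wells without peroxide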
Efflux pump inh = antifungal efflux pump inhibition, Nile Red retention. S. cerevisiae Candida pump triplex. inhibition, % at 10 µM. hit rate 0.44% among 330,000. AID 485275;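 active = plate passing quality check with inhibition over a set limit, or well fluorescence over plate mean plus 4 SD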;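 note: Nile Red retained in pooled yeast measured as flow cytometry median fluorescence; 0% = buffer negative control and 100% = Enniatin B positive control; higher means more Nile Red kept so more efflux inhibition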
PHOSPHO1 block = inhibitors of human PHOSPHO1 phosphatase | AID 1565 | inhibition, % at 13.3 µM | recombinant PHOSPHO1, absorbance phosphatase assay | hit rate 1.1% among 290,000; in the data active = inhibition above about 60%
Target sequence (Q8TCT1 whole entry, looked up): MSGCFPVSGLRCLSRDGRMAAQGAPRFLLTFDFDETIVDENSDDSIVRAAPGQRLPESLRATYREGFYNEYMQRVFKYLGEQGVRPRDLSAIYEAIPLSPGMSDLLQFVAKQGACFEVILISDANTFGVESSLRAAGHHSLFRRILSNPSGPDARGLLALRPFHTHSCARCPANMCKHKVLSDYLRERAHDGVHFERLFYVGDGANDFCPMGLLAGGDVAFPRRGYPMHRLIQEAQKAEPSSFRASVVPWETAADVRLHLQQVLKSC
Calb FLC = C. albicans growth modulation with fluconazole. C. albicans CaCi-2 (fluconazole-resistant clinical isolate) + fluconazole, Alamar Blue growth, 48 h. growth inhibition, % (concentration not given with the values). hit rate 0.57% among 300,000. AID 1979;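 active = growth inhibition above about 58% in most replicates, limit read from the data, passing the limit was not always enough; inconclusive = exactly half the replicates above a set limit; inactive = most replicates below a set limit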;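 note: all wells also contain fluconazole at 8 µg/ml as a sub-toxic cotreatment; 0% = median of DMSO wells and 100% = median of geldanamycin control wells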
Cl transport mod = modulates chloride dependent transport by human KCC2. KCC2 cells, thallium flux FluoZin-2 fluorescence. B-score of Tl+ flux slope (higher = more flux/activation; lower = inhibition) at 10 µM. hit rate 2.2% among 190,000. AID 1456;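 active = thallium flux slope and its plate-corrected score both differing from the plate sample mean at a set confidence after two filtering rounds, in either direction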;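 note: slope of fluorescence scaled to starting intensity during 10 to 20 s after thallium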
KCC2 sec1 = KCC2 (human) modulation, secondary assay. shares compounds with Cl transport mod. AID 1713. HEK293-KCC2, thallium flux, FluoZin2 fluorescence; stronger effect = higher value. hit rate 15% among 3,700. normalised thallium flux (F/F0 slope) at 10 µM;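 active = thallium flux slope above the same plate's solvent-only control mean plus 3 SD; inconclusive = the two replicate wells disagree; inactive = no significant difference from solvent-only control wells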
KCC2 bumet counter = bumetanide-insensitive thallium flux in KCC2 cells with ouabain, counter-screen; shares compounds with Cl transport mod; HEK293-KCC2 + bumetanide/ouabain, thallium flux FluoZin2; stronger effect = higher value; normalized thallium flux at 10 µM; hit rate 49% among 3,700;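 active = thallium entry rate above the same plate's blocked-transporter control wells by more than 3 SD; inconclusive = the two repeat wells disagree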;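 note: raw slope of fluorescence over initial fluorescence between 10 and 20 s after thallium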
KCC2 sec2 = KCC2 (human) modulation, second secondary assay. shares compounds with Cl transport mod. HEK293-KCC2, thallium flux FluoZin2 fluorescence; actives lie on both sides; F/F0 rise rate, 10–20 s post-thallium. normalized thallium flux at 10 µM. hit rate 23% among 3,700;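 active = thallium flux slope more than 3 SD above or below the plate's solvent-only control mean, mostly below; inconclusive = the two repeat wells disagreed; inactive = no significant shift from solvent-only controls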;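 note: raw slope with 0.1% DMSO as baseline and bumetanide as block control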
HEK293 Tl flux = acts in parental HEK cells, KCC2 counter-screen | hit rate 46% among 3,700 | HEK293 parental cells, thallium flux FluoZin2, ouabain; baseline-ratio fluorescence slope, 10–20 s after thallium | AID 1716 | thallium flux rate (normalised fluorescence) at 10 µM | shares compounds with Cl transport mod;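 active = thallium flux rate significantly above the same plate's solvent-only control wells, beyond their mean plus 3 SD; inconclusive = the two replicate wells gave conflicting results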
KCC2 ouabain = confirmation of human KCC2 modulators with ouabain; hit rate 48% among 3,700; shares compounds with Cl transport mod; raw Tl+ flux slope (below DMSO = inhibition, above = activation) at 10 µM; HEK293-KCC2, thallium flux FluoZin2 fluorescence; bidirectional: low = inhibitor, high = activator;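 active = thallium flux slope beyond 3 SD from same-plate DMSO control mean in most replicates, usually higher, sometimes lower; inconclusive = repeat tests gave conflicting results; inactive = no significant difference from controls in most replicates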;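 note: slope of initial-normalized fluorescence between seconds 10 and 20 after thallium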
HEK293 Tl flux2 = counter-screen for KCC2 modulators: effect in parental HEK293 cells; thallium flux slope at 10 µM; hit rate 33% among 3,700; thallium flux FluoZin-2 fluorescence slope; shares compounds with Cl transport mod;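 active = thallium flux slope above the same plate's solvent-control mean plus 3 SD in both duplicate wells; inconclusive = duplicate wells that disagreed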;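 note: run without ouabain in cells lacking the KCC2 cotransporter; slope of fluorescence scaled to its starting value between 10 and 20 s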
Numbers without * were called inactive; u = inconclusive; x = no result given. Sampled rows, rich in hits. Any-hit rate of the full collection: about 3.3%.

SMILES	H9c2 protect	Efflux pump inh	PHOSPHO1 block	Calb FLC	Cl transport mod	KCC2 sec1	KCC2 bumet counter	KCC2 sec2	HEK293 Tl flux	KCC2 ouabain	HEK293 Tl flux2
CN1/C(=C\C(=O)c2cccs2)Sc2ccccc21	-28	0	4	4	-3.6	x	x	x	x	x	x
O=C1N=C(N2CCCCC2)SC1=C1CCCCC1	-6	0	19	-7	0.084	x	x	x	x	x	x
CC(C)NC(=O)C1CCN(C(=O)C(C(=O)c2ccccc2)n2cc(Cl)ccc2=O)CC1 (centres undefined)	1	0	-23	u	-4.3*	0.0098	u	0.036	0.0096*	0.024	u
CCOCCCNC(=O)CN1C(=O)/C(=C\c2ccc(C)cc2)Sc2ccccc21	-6	1	-7	42	-4.1	x	x	x	x	x	x
COc1ccccc1CC1(C)C(=O)Nc2ccc(S(=O)(=O)NC3CCCCC3)cc21 (centres undefined)	7	x	x	x	x	x	x	x	x	x	x
CC(C)Sc1cc(N2CCCC2)nc(-c2ccc(F)cc2)n1	-16	0	-3	0	0.17	x	x	x	x	x	x
O=C(Nc1nnc(COc2ccccc2F)s1)Nc1ccccc1F	-7	0	13	-3	2.6*	0.0086	0.0054	0.032	0.0078	0.022	0.01
Nc1cc2c(cc1C(=O)c1ccccc1F)OCCO2	13	0	47	37	-1.5	x	x	x	x	x	x
NS(=O)(=O)c1ccc(NC(=S)NCc2ccc3c(c2)OCO3)cc1	-4	0	-55	39	1.5	x	x	x	x	x	x
Cc1oc(-c2ccc(-c3ccccc3)cc2)nc1CN(CCO)C(C)C	0	0	29	-1	x	x	x	x	x	x	x
COc1ccc(-c2nn(C)c(=O)c3ccccc23)cc1NS(C)(=O)=O	15	0	17	2	x	0.0078	0.0057	0.03	0.0065	0.019	0.0093
N=c1c(S(=O)(=O)c2ccc(F)cc2)cc2c(=O)n3ccccc3nc2n1CC1CCCO1 (centres undefined)	0	0	22	-5	x	x	x	x	x	x	x
CCCCOc1ccc(CSc2nnc(C)n2N)cc1[N+](=O)[O-]	-4	0	28	5	-0.55	x	x	x	x	x	x
O=C(Nc1ccc(OC(F)(F)F)cc1)c1ccccc1-n1cnnn1	-16	0	x	x	x	x	x	x	x	x	x
O=C(O)c1ccc(NC(=S)NC(=O)c2cccc(COc3ccccc3)c2)cc1	3	0	21	8	-3.7*	0.0083	u	0.034	0.004	u	0.011
O=C(CN(Cc1ccccc1Cl)C(=O)c1csnn1)NCc1ccccc1	1	0	30	12	x	x	x	x	x	x	x
COc1ccc(C(=O)Nc2ccccc2C(=O)Nc2ccc(C(=O)O)cc2)cc1	-15	0	9	16	x	x	x	x	x	x	x
Cc1cccc(C)c1-n1cccc1/C=C1\SC(=S)N(c2cccc(C(=O)O)c2)C1=O	-10	0	24	60	-4.5*	0.0062	0.004	0.029	0.0054*	0.015*	0.0083*
COC(=O)c1ccc2nc(Nc3nc4c(F)cc(F)cc4s3)sc2c1	-16	0	-2	6	9.2*	0.0074	0.019*	0.041*	0.016*	0.028*	0.021*
Cc1noc(C)c1S(=O)(=O)Nc1ccc(C(=O)NC2CCCCC2C)cc1 (centres undefined)	-4	0	8	-9	1.2	x	x	x	x	x	x
Cc1ccc(-n2nnnc2SCC(=O)N2CCc3ccccc3C2)c(C)c1	-6	1	55	-5	-2.3	x	x	x	x	x	x
S=C(Nc1ccccc1)Nc1cccc(Cl)c1Cl	-1	0	41	-3	17*	0.0053	0.016*	0.032	0.012*	u	0.014*
CCCCNC(=O)c1onc(CSc2cccc3ccccc23)c1C(=O)O	-15	0	16	-18	-4.8*	0.0073	0.006	0.029	u	0.018*	0.0094
Cc1cc(C(C)(C)C)ccc1OCCCCN1CCCC1	-18	1	21	0	0.32	x	x	x	x	x	x
COc1ccc2nc(-c3ccccc3)cc(C(=O)OCC(=O)NC3CC3)c2c1	-8	x	x	x	x	x	x	x	x	x	x
SMILES	H9c2 protect	Efflux pump inh	PHOSPHO1 block	Calb FLC	Cl transport mod	KCC2 sec1	KCC2 bumet counter	KCC2 sec2	HEK293 Tl flux	KCC2 ouabain	HEK293 Tl flux2
O=C(COc1ccc(F)cc1Cl)N(Cc1nnc(-c2ccccc2Cl)o1)C1CC1	0	4	30	-11	x	x	x	x	x	x	x
Cc1ccc(C(=O)CSc2nnc3c4ccccc4nc(C(C)(C)C)n23)cc1	-5	0	-7	2	16*	0.014*	0.043*	0.031	0.019*	0.032*	0.012*
C=CCn1c(O)c(N=NC(=S)Nc2cccc(C)c2)c2ccccc21	32	0	-34	u	82*	0.0063	0.084*	0.057*	0.029*	0.063*	0.023*
CC1(C)CC(=O)C=C(Nc2cccc(F)c2)C1	-1	0	33	-1	x	x	x	x	x	x	x
COc1ccccc1N1CCN(C(=O)c2cc(=O)c3c(C)cc(C)cc3o2)CC1	-2	0	37	3	x	x	x	x	x	x	x
CCCCCCCCCCC(=O)NNC(=O)c1c(O)c2ccccc2n(CC)c1=O	x	0	4	3	5.2*	0.015	0.015*	0.031	0.0099*	0.019	0.012
COc1cc(C#N)ccc1OCC(=O)NCCC1=CCCCC1	-2	0	x	x	x	x	x	x	x	x	x
O=C(CSc1ccccc1C(=O)O)NC12CC3CC(CC(C3)C1)C2	0	0	24	3	0.26	x	x	x	x	x	x
CCOc1ccc(NC(=O)C(=O)NCCN2CCN(C(=O)c3ccc(C)cc3)CC2)cc1	-3	0	42	1	x	x	x	x	x	x	x
Cc1ccc(OCc2n[nH]c(=S)n2C2CCCCC2)cc1	-8	0	91*	-10	13*	u	0.043*	0.045*	0.026*	0.042*	0.03*
Clc1cccc(-c2nnc(SC/C=C/c3ccccc3)n2Cc2ccco2)c1	-4	0	21	6	-3.3*	0.0052	u	0.03	0.0059*	0.015*	u
